About 83,000 compounds went through this panel and 20% of them were active in at least one assay; those are over-represented in the sample as a whole.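 A percent growth of 40 corresponds to 60% growth inhibition; 0 means no net growth; -100 means all cells died. Active threshold: below 10.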 The source made the active and inactive calls.
Tested on: HL-60(TB) leukemia
Experiment: NCI-60 one-dose screen, 48 h (100 = growth as untreated, 0 = no growth, -100 = all killed)
Conditions: 10 µM unless noted

SMILES	growth
CCN1C(=O)N(CC)C2C1NN=c1s/c(=C3\C(=O)N(C4CCCC4)c4ccccc43)c(=O)n12 (stereo not given)	-44.5% (active)
COc1cc(Cc2cc(-c3ccc(Cl)cc3)n[nH]c2=O)ccc1O	93.5% (inactive)
CCc1cnc2ccccc2c1/C=C/c1ccc(N(C)C)cc1	12.9% (inactive)
C=C1C(=O)O[C@H]2[C@H]1CC/C(COC(=O)c1c[nH]c3ccccc13)=C\CC[C@@]1(C)O[C@@H]21	-25.9% (active)
O=C1c2[nH]cc(CN[C@@H]3CCCN3)c2C(=O)c2c1c(O)c1ccccc1c2O	-73% (active)
CCN(CC)c1ccc(N=C2C=CC(=O)C=C2NC(C)=O)cc1	55.3% (inactive)
CCOC(=O)c1nn(-c2ccc(S(N)(=O)=O)cc2)c2nc(C)cc(=O)n12	101% (inactive)
CN(C)c1ccc(C(=O)c2ccc(N(C)C)c(N)c2)cc1N	7.38% (active)
Oc1ccc2ccccc2c1N=Nc1ccccn1	-32.4% (active)
COc1ccc(C(C)=O)cc1N1C(=O)C2C(C1=O)C1(c3ccccc3)C(=O)C2(c2ccccc2)C(c2ccc(C)cc2)=C1c1ccc(C)cc1 (stereo not given)	17.1% (inactive)
COc1ccc(/C=C/c2nc(N3CCOCC3)c3cc(F)c(F)cc3n2)cc1OC	-2.81% (active)
CC(=O)O[C@H]1CC[C@]2(C)[C@H]3CC=C4[C@@H]5CC(C)(C)CC[C@]5(C(=O)NCCNCCN)CC[C@@]4(C)[C@]3(C)CC[C@H]2C1(C)C	-67.6% (active)
CC1(C)CC[C@]2(C(=O)N3CCOCC3)CC[C@]3(C)C(=CC[C@@H]4[C@@]5(C)CC[C@H](OC(=O)c6cccnc6)C(C)(C)[C@@H]5CC[C@]43C)[C@@H]2C1	45.4% (inactive)
O=C(Nc1cccc2[nH]c(C(F)(F)F)nc12)c1ccc(Br)cc1F	22.4% (inactive)
COc1ccc(-c2cnoc2-c2ccc(OC)cc2O)cc1	26.4% (inactive)
CCCCOc1c(N)cc(Cl)cc1C(=O)OCCN(CC)CC	51% (inactive)
N#CC1C(c2ccc(Cl)cc2)=Nc2c(c(-c3ccccc3)nn2-c2ccccc2)C12C(=O)Nc1ccc(Cl)cc12 (stereo not given)	-1.59% (active)
Cc1cc(C)nc(SC2=C(Nc3cc(Cl)ccc3O)C(=O)N(Cc3ccccc3)C2=O)n1	85.3% [30 µM] (inactive)
C=Cc1nn2c(CCC(=O)c3nc4ccccc4[nH]3)nnc2s1	104% (inactive)
O=C1/C(=C/c2cn(-c3ccccc3)nc2-c2ccccc2)SC(=S)N1c1ccccc1	103% (inactive)

SMILES	growth
COc1cc(/C=C/c2ccnc3ccccc23)cc(OC)c1OC	15.7% (inactive)
CN1C(=O)CN2CCc3ccccc3C2c2cc(Cl)ccc21 (stereo not given)	86.8% (inactive)
CCCCC(CC)COC(C)=O (stereo not given)	100% (inactive)
O=C1/C(=C/c2ccc(Br)cc2)COc2ccc(O)cc21	-15.7% (active)
CCCCCCCC/C=C\CCCCCCCCOc1cccc(CC(=O)NCC[N+]2(C)CCCC2)c1	49.3% (inactive)
N#Cc1nc(-c2ccc(F)cc2)oc1S(=O)(=O)N1CCN(c2ccc(F)cc2)CC1	52.3% (inactive)
COc1ccc2c(c1)nc(N)c1c3ccccc3cn21	67.1% (inactive)
COc1ccc(/C=C(\C#N)n2nc3cccc(F)c3n2)cc1	82% (inactive)
Nc1nc(-c2ccc(Cl)cc2)nc2c1sc(=S)n2-c1ccccc1	103% (inactive)
CCOC(=O)C/C(=C\c1ccccc1)C(C)=O	98.5% (inactive)
O=C1CCCCN1c1ccc(C2=NCCCN2)cc1	70.7% (inactive)
C#Cc1cccc(Nc2nc(Cl)nc3cc(NC(=O)CCl)ccc23)c1	-45.8% (active)
O=C(Nc1ccc(N2CCNCC2)cn1)c1[nH]ncc1Nc1ncnc2sccc12	76.7% (inactive)
O=S(=O)(c1cc(Cl)ccc1O)c1cc(Cl)ccc1O	74.2% (inactive)
N=c1c(C(=O)OCc2ccccc2)ncc(CCl)n1O	81.4% (inactive)
O=c1[nH]c(CN2CCN(c3ccccc3F)CC2)nc2sc3c(c12)CCC3	116% (inactive)
O=C(NN=C1CCCCC1)C(=O)NN=C1CCCCC1	81.5% (inactive)
O=C(O)COc1ccc(F)cc1	94.2% (inactive)
CCCC[P+](c1ccccc1)(c1ccccc1)c1ccccc1	16.3% (inactive)
CC(=O)N1CCN(CCNC(=O)n2cc(-c3ccncc3)c(-c3ccc(O)c(Cl)c3)n2)CC1	106% (inactive)
